Hit rate of the full screen: of about 370,000 compounds, about 3,800 (1%) were called active. Rule as the data show it: active = activation above about 7.8%; inactive = the rest. The full list was thinned out, with actives kept by preference.
Test: SMARCA2 (BRM) function activators, primary screen, cell-based, luminescence, high throughput (AID 652017);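 also: 0% = vehicle wells and 100% = reference activator wells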
Settings: MG213 cells, MMTV-luciferase reporter, dexamethasone, overnight; at 9.1 µM; active compounds read high

activation, inactive:
COc1cccc(NS(=O)(=O)c2ccc(-c3coc(C)n3)cc2)c1 -3.45%
CC(C)C(=O)NC(NC(=S)NC1CCS(=O)(=O)C1)C(Cl)(Cl)Cl (stereo unspecified) 1.31%
COc1cc(/C=N/NC(=O)Nc2ccccc2)ccc1OCCOc1ccccc1C -2.07%
CCCCCN1CCCCC(NC(=O)C(C)CCC)C1=O (stereo unspecified) -0.09%
O=C(NCCCc1ccccc1)C(=O)c1c[nH]c2ccccc12 7.21%
CC1(C(=O)NCc2ccccc2)CSCC(=O)N1CCCN1CCOCC1 (stereo unspecified) -6.77%
O=C(OC12CCCN(C1)/C(=C/c1ccccc1)C2)c1ccco1 (stereo unspecified) -4.02%
O=S(=O)(Cc1nnnn1-c1ccccc1)c1ccccc1 3.47%
C=CCN1C(=O)[C@@H](CC(=O)N2CCN(C(=O)c3ccco3)CC2)[C@]2(C(=O)OC)CCCCC=C12 -3.14%
Cc1cc(C)n2c(Nc3c(C)cccc3C)c(CCc3ccccc3)nc2n1 0.46%
Cc1nn(C(C)C(=O)NCCC2=CCCCC2)c(=O)c2nn(-c3ccccc3)c(C)c12 (stereo unspecified) 0.01%
CCOc1ccc(C(=O)Nc2nccs2)cc1[N+](=O)[O-] 5.63%
CCC(C)(C)c1ccc(Oc2ccc(NC(=O)COC(=O)C3=COCCO3)cc2)cc1 -10.1%
COCC(C)n1c(SCC(=O)NC2CCCCC2C)nc2ccccc2c1=O (stereo unspecified) -2.03%
Cc1ccc(-c2nc(C3CCCN(S(=O)(=O)c4ccc(Br)s4)C3)no2)cc1 (stereo unspecified) -5.3%
COc1ccc(-c2nc3n(c(=O)c2C#N)CCS3)c(OC)c1 -2.7%
Cc1ccc2nnn(Cc3cccc(C(C)(C)C)c3O)c2c1 -2.51%
COc1ccc(C(=O)Nc2ccnn2C2CCN(Cc3ccncc3)CC2)cc1 -1.75%
CCOC(=O)[C@]12CCCCC/C=C\1N(Cc1ccc(OC)cc1)C(=O)[C@H]2CC(=O)NCc1ccc(C)o1 -0.44%
O=C(COc1cc(Cl)c(Cl)cc1Cl)NC(=O)NC1CCCC1 -2.73%
COc1cccc(CNC(=O)C2CCCN(c3nc4ccccc4o3)C2)c1OC (stereo unspecified) -3.99%
Cc1cc(Br)cn2c(Cc3ccccc3C(F)(F)F)c(-c3ccc(Cl)cc3)nc12 3.06%
Cc1cc(=O)[nH]c(Nc2cccc(Br)c2)n1 -1.71%
O=S1(=O)c2c(NCc3ccco3)cccc2Oc2ccccc2CN1Cc1cn(Cc2cccc(C(F)(F)F)c2)nn1 -3.67%
Cc1csc(Nc2ccc(Cl)cc2)[n+]1-c1ccc(Cl)cc1 -3.27%
COc1ccc(N2CCN(C(=S)Nc3ccc(S(N)(=O)=O)cc3)CC2)cc1 -1.43%
CN[C@H]1C[C@H]2c3cc(N4CCOCC4)ccc3CCN2C[C@H]1[C@H](C)O -3.84%
CCOc1ccc(-c2c(C)n([O-])c3c([n+]2=O)CCCC3)cc1 0.92%
O=C(COc1ccc2c3c(c(=O)oc2c1)CCC3)NC1CCCCC1 -1.03%
O=C(O)CN1c2cccc3cccc(c23)S1(=O)=O -0.74%
COc1ccc(C(CNC(=O)c2ccc(NS(=O)(=O)c3ccc(F)c(C)c3)cc2)N(C)C)cc1 (stereo unspecified) -1.05%
Cn1c(-c2ccc(C(F)(F)F)cc2)cc2onc(-c3ccccc3)c2c1=O 5.26%
COc1ccc(C(=O)OCCN(C)C2CN(Cc3cn(Cc4cccc(C)c4)nn3)S(=O)(=O)C2)cc1OC (stereo unspecified) -0.46%
Cc1cc(NC(=O)CSCc2nc(-c3cccc(Cl)c3)oc2C)no1 -4.35%
CC(=O)Nc1ccc(Nc2nc3c(S(=O)(=O)c4ccc(C)c(C)c4)nnn3c3ccccc23)cc1 0.7%
O=C(NCc1cccs1)C1CCCN(S(=O)(=O)c2ccc([N+](=O)[O-])cc2)C1 (stereo unspecified) 0.22%
CSc1ccc(CNCCN2CCOCC2)cc1 -0.08%
Cc1c(CCO)c(=O)n(-c2ccccc2)n1S(=O)(=O)c1ccc(F)cc1 -2.63%
Nc1[nH]c(/C=C2/CCCCC2n2[nH]c(=O)n(-c3ccccc3)c2=O)c(Cc2ccccc2)[n+]1Cc1ccccc1 (stereo unspecified) -4.04%
Cc1nn(Cc2ccc(F)cc2)c(C)c1NC(=O)c1noc2c1CCc1ccccc1-2 -4.67%
COc1ccc(CN(CCN2CCOCC2)C(=O)c2ccc(C)cc2)cc1OC -0.94%
COC(=O)Cc1nnn2c1[C@H](C)[C@H](c1ccccc1Br)OCC2 -2.14%
Cc1ccc(C2=CCN(C)C(=O)N2c2ccc(Cl)cc2)cc1 1.89%
CCC(C)[C@@H](C(=O)OC)N(CCc1cn(Cc2ccccc2)nn1)S(=O)(=O)c1ccccc1Br (stereo partly specified) -5.37%
C=CCc1ccc(OCCOc2cccc(/C=N/n3cnnc3)c2)c(OC)c1 2.79%
OC(CCl)CCl -4.79%
C=CC[C@]12C[C@@]3(O[C@H](c4ccc(C(F)(F)F)cc4)N=C3C[C@H](c3ccc(OC)cc3)[C@H]1C)N(C1CCN(Cc3ccccc3)CC1)C2=O -1.14%
CCCCN1CCN(C(=O)c2ccc3c(c2)NC(=O)C(C)(C)O3)CC1 2.59%
CCOC(=O)CCCNC(=O)COC(=O)c1cc(Br)c(Br)s1 -1.12%
O=C(Nc1cccc(Cl)c1)OC1CC2CC1[C@H]1CCCCN1[C@H]2Cc1ccccc1 (stereo partly specified) -2.01%
COC(=O)[C@]12C[C@H](CC(=O)N3CCN(C(=O)C4CC4)CC3)C(=O)N(CCC3=CCCCC3)C1=C[C@H](C(C)C)O[C@@H]2C1CC1 0.49%
COc1cc(NC(=O)C2CCCN(S(=O)(=O)c3ccc(C(C)(C)C)cc3)C2)cc(OC)c1 (stereo unspecified) 2.08%
C=CCOc1ccc(Cl)cc1CNCCCN1CCOCC1 -1.83%
Cc1cc(Br)cn2c(Cc3ccccc3C(F)(F)F)c(-c3ccc(C#N)cc3)nc12 -1.52%
COc1ccnc(NC(=S)N2CCN(c3ncc(C(F)(F)F)cc3Cl)CC2)c1 -3.61%
COC(=O)[C@@]12CCCCC=C1N(CCc1ccc(Cl)cc1)C(=O)[C@H]2CC(=O)NCc1ccc(OC)c(OC)c1 -0.41%
O=C(CSc1c2c(nc3ccc(Cl)cc13)CCCC2)NCc1ccco1 3.79%
O=C(Nc1ccc(Br)cc1)OCCN1C(=O)CCC12CCC(c1ccccc1)CC2 (stereo unspecified) -0.9%
CCCC[C@H]1C2CC(OC(=O)NCc3ccccc3)C(C2)[C@H]2CCCCN21 (stereo partly specified) -0.93%
CC(C)(C)OC(=O)NCc1cc(F)ccc1/C=C/S(=O)(=O)NCCc1ccccc1 -3.29%
CSCCC(C(=O)NC(C)(C)C)n1c(-c2ccccc2)nc2ccccc21 (stereo unspecified) -3.19%
N#C/C=C1\Sc2ccccc2C(=O)N1CC(=O)N1CCN(S(=O)(=O)c2ccccc2)CC1 6.51%
COc1ccc(CN(C)Cc2nc3cc(OC)c(OC)cc3c(=O)[nH]2)c(OC)c1 -2.98%
COc1ccccc1C(=O)NCCC(=O)NC1=NCCS1 -1.3%
CCN(C(=O)[C@@H](C1CC1)[C@@H](O)c1ccc2ccccc2c1)c1ccccc1 -7.28%
CN1CCC(=NNC(=O)c2ccc(N(Cc3ccc(Cl)cc3)S(C)(=O)=O)cc2)CC1 -1.44%
COC(C(=O)Nc1ccc(S(=O)(=O)Nc2ccc(C)c(C)c2)cc1)c1ccccc1 (stereo unspecified) -2.54%
Cc1ccccc1-n1cc(CNC(=O)CC2C(=O)NCCN2C/C=C/c2ccccc2)cn1 (stereo unspecified) -1.02%

activation, active:
O=C(O)c1cccc(N=NN2CCCCCC2)c1 17.7%
COC(=O)c1ccc(/C=C2/C(=O)Oc3ccccc32)cc1 10.5%
COc1ccc(/C=C/C(=O)Nc2ccc(C34CC5CC(CC(O)(C5)C3)C4)cc2)cc1OC 9.95%
CCNC(=S)N1CCN(c2ncccn2)CC1 8.35%
CC(=O)Nc1cc(-c2ccc(N3CCN(C)CC3)cc2)cn2c(-c3ccc(F)cc3)cnc12 12.3%
CC1CCCCN1C(=S)NCc1ccccc1 (stereo unspecified) 8.25%
CC(C)CCNC(=O)c1ccc2c(Cl)c3c(nc2c1)CCC3 10.7%
O=C1Cc2cc(S(=O)(=O)Nc3cccc(F)c3)ccc2N1 9.16%
CC(C)C[C@H]1CNC(=O)C(=O)N1C[C@H]1CCCN1C[C@H](Cc1ccc(O)cc1)N1C[C@H](CC(C)C)N(CC2CCCCCC2)C(=O)C1=O 8.41%
Cc1ccccc1C#CC1=CC(=O)CC(C)(C)C1 9.9%
C=C1C(=O)[C@]23C[C@H]1CCC2[C@@]1(C)C(C[C@@H]3O)[C@](C)(C(=O)O)CC[C@@H]1O (stereo partly specified) 28.1%
Cc1ccc(S(=O)(=O)c2c[nH]c3ccc(Cl)cc3c2=O)cc1 10.9%
Cc1ccc(O)c(CNc2nc3ccccc3n2C)c1 9.3%
Cn1c2ccc(F)cc2c2nnc(NN)nc21 11.8%
C=CC(=O)OCCOCCOCCOCCOC(=O)C=C 13.1%
COC(=O)Cc1nnn2c1[C@H](C)[C@H](c1ccccc1[N+](=O)[O-])OCC2 9.58%
O=C(Nc1cccc([N+](=O)[O-])c1)N1CCc2ccccc2C1 12.9%
Cc1ccc(NC(=O)C(=O)NCc2ccco2)c(C)c1 9.32%
